Screening data (PubChem)
SMN2 splice enh: SMN2 splice variant enhancement | HEK293 SMN2-luciferase splicing reporter, luminescence, 30-36 h | actives 2.8% (n = 210,000) | Potency, µM (highest dose often 46.1 µM), for the others: top-dose activity change, positive = activation, most hits filed as activators; note: % of control where 0% means no effect; nearly all actives have a fitted effect of over 55% in size
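HEK293 cells carry an SMN2 minigene-luciferase reporter in which exon 7 inclusion puts luciferase in frame. Cells were seeded at 2000 cells/well, attached for 10-12 hours, then exposed to compounds for 30-36 hours at 37C before ONE-Glo luminescence.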
ELG1 genotoxic: inducers of genotoxicity in HEK293T ELG1-luciferase cells; actives 1.3% (n = 330,000); Potency, µM (series often up to 46 µM), for inactives: at the highest dose activity change, positive = activation, hits mostly activators; HEK293T ELG1-luciferase reporter, luminescence, 16 h; note: % of control where 0% means no effect; nearly all actives have a fitted effect of over 60% in size
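Genotoxic stress is detected as increased luminescence from luciferase-tagged ELG1 in HEK293T cells, measured with ONE-Glo after a 16 hr treatment at 37 °C.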
Rab9 prom act: activators of Rab9 promoter. Huh7 Rab9 promoter-luciferase reporter, luminescence, 24 h. Potency, µM (series often up to 9.22 µM), for the others: top-dose activation, negative = inhibition, usual class: activators. actives 2.8% (n = 320,000); note: % of control where 0% means no effect; nearly all actives have a fitted effect of over 60% in size
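Stable Rab9-luc Huh7, 1500 cells/well, 2 h settle; cmpd in DMSO, 24 h, 37 °C/5% CO2; luciferase reagent 10 min RT; luminescence.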
FLuc modulator: inhibits or activates purified firefly luciferase, miR-21 counter-screen. purified FLuc, Km substrates, luminescence inhibition. Potency, µM (doses to about 57.5 µM), for the others: top-dose activity change, negative = inhibition, most hits filed as inhibitors. actives 6.9% (n = 360,000). AID 588342;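 note: plate controls were vehicle for no effect and reference inhibitor for full effect; nearly all actives have a fitted effect of over 55% in size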
Target sequence (P08659 whole entry, looked up): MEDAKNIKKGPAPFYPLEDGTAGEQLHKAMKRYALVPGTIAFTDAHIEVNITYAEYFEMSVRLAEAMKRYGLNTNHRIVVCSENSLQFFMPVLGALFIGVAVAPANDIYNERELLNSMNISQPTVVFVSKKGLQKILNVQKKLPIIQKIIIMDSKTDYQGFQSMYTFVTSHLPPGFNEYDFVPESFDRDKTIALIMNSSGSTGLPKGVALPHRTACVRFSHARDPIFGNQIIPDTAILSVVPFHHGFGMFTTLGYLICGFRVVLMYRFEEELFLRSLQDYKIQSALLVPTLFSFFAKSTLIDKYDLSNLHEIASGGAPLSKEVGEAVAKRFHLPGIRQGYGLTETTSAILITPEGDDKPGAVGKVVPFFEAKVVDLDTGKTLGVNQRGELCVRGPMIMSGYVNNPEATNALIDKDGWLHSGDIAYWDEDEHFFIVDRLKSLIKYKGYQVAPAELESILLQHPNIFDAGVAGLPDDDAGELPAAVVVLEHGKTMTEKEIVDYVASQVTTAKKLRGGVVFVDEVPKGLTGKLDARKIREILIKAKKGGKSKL
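Purified P. pyralis luciferase, 10 nM final, with Km-level 10 uM D-luciferin and 10 uM ATP in 50 mM Tris acetate pH 7.5, 10 mM Mg acetate, 0.01% Tween-20, 0.05% BSA; 6-point qHTS titration about 60 µM downward; luminescence read.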
ELG1 repair inh: inhibitors of ELG1-dependent DNA repair in HEK293T cells; HEK293T ELG1-luciferase reporter, luminescence, 16 h; DNA damage induced by 5-fluorouridine; Potency, µM (titrated, usually from 46.1 µM), without a hit: at the top dose activity change, negative = inhibition, usual class: inhibitors; actives 2.3% (n = 330,000); note: % is set by controls: 0 for no effect and ±100 for the full control effect; nearly all actives have a fitted effect of over 55% in size
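In this reporter screen, reduction of luminescence relative to DMSO vehicle indicated activity. Compounds and 5-fluorouridine were added together to 2,000 cells per well, incubated for 16 hr at 37 °C, then developed with ONE-Glo.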
NPC1 prom act: activates the NPC1 promoter | actives 2.4% (n = 320,000) | Huh7 NPC1 promoter luciferase reporter, 24 h | Potency, µM (highest dose often 9.22 µM), without a hit: at the highest dose activation, most hits filed as activators; note: % of control where 0% means no effect; nearly all actives have a fitted effect of over 60% in size
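In 1536-well qHTS, Huh7 cells harboring an NPC1 promoter–luciferase construct received compound for 24 h; activation was quantified by luminescence following luciferase reagent addition.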
Numbers without * were called inactive; ? = inconclusive; . = no result shown; [ ] = another dose, or the depositor's remark. Hits are enriched below; roughly 9.4% of the tested compounds scored in any of these assays. Calls come from the whole dose curve; as a rule, active = well fitted curve in the direction sought with a large enough effect; inconclusive = small, poorly fitted or top-dose-only effect, or another doubt; inactive = no such curve, though single readings can be large; an effect the other way counts as inactive or inconclusive. Potency is the fitted concentration of half-maximal effect.

SMILES | SMN2 splice enh | ELG1 genotoxic | Rab9 prom act | FLuc modulator | ELG1 repair inh | NPC1 prom act
CCOC(=O)c1c(C)[nH]c(C(=O)CSc2nccc(C)n2)c1C | 8.91µM* | ? | 2.82µM* | ? | ? | 2.82µM*
Cn1nccc1C(=O)N/N=C/c1ccccc1[N+](=O)[O-] | . | ? | 2.82µM* | 13.5µM* | ? | 2.51µM*
CCOc1ncccc1C(=O)OCC(=O)c1cc(C)n(Cc2ccco2)c1C | 13.1% | 6.51µM* | 0.501µM* | 0.849µM* | ? | 0.355µM*
COc1ccc(C(=O)Nc2ccc3oc(-c4ccc(OC)cc4)nc3c2)cc1 | . | . | . | -13.4% | . | .
COc1cccc(/C=N\NC(=O)Cn2nnc3ccccc32)c1O | . | ? | -25.6% | 16.9µM* | -5.9% | -13.9%
O=C(NCCc1ccccc1)c1ccccc1NC(=O)C1CCCCC1C(=O)O (centres undefined) | 11.2µM* | ? | 2µM* | ? | ? | ?
O=C(Oc1c(CN2CCOCC2)cc(Cl)c2cccnc12)c1ccccc1Cl | -73.6% | -7.4% | -41.3% | -2.9% | 11.6µM* | -6.7%
O=C(NCc1ccccc1)c1ccc2c(c1)OCCO2 | 19.1% | 8.6% | ? | ? | ? | 18.7%
CCOc1ccc2c(c1)nc(SCC(=O)c1ccc(Br)s1)n2C | -22.6% | -1.2% | 0.8% | -9.7% | 6.1% | 1.5%
CN=C1S/C(=C\c2ccc(N3CCOCC3)c(F)c2)C(=O)N1C | 9.0% | ? | 28.0% | ? | -7.9% | 12.0%
C=C(Br)CN(C)CC(=C)Br | 4.9%[9.22 µM] | . | . | . | . | .
CC(=O)Nc1ccc(NC(=O)CSc2cn(CC(=O)N(C(C)C)C(C)C)c3ccccc23)cc1 | . | . | . | -0.4% | . | .
O=C(Nc1cc(=O)c2ccccc2o1)N1CCOCC1 | 5.1% | -12.5% | 1.1% | 3.9% | 5.8µM* | -0.2%
Cc1cc(/C=C(\C#N)C(=O)Nc2ccccc2)c(C)n1-c1ccc(C(=O)O)cc1 | . | -3.5% | -0.2% | -5.5% | -7.7% | 2.7%
O=C(NCCCn1ccnc1)c1cc(-c2cccs2)on1 | -1.7% | ? | 3.16µM* | ? | ? | ?
CCOc1ccc(-n2c(C)cc(/C=C3/C(=N)N4C(=NC3=O)SN=C4S(C)(=O)=O)c2C)cc1 | -6.0% | 3.6% | -2.3% | 16.9µM* | -2.3% | -0.6%
COCCCn1c(SCC(=O)OC2CCCCC2)nnc1-c1cccs1 | -5.0% | -0.5% | 6.6% | 19µM* | 1.5% | 0.1%
Cc1ccc(S(=O)(=O)N[C@@H](Cc2ccccc2)C(=O)CCl)cc1 | -56.7% | -0.3% | -41.0%[46.1 µM] | -14.5% | 16.4µM* | -24.5%[46.1 µM]
O=C(CCc1nc2ccccc2[nH]c1=O)OCc1ccc(S(=O)(=O)N2CCOCC2)cc1 | 0.1% | 1.4% | 3.2% | 1.6% | -0.5% | -2.2%
O=C(O)c1cc2c(s1)-c1ccccc1OC2 | 9.9% | 0.1% | -1.3% | -14.8% | 2.2% | 0.3%
CC1(C(=O)N2CC3(CC(c4cccc(NC(=O)COc5ccc(Cl)cc5)c4)=NO3)C[C@@H]2C(N)=O)CC1 (some centres undefined) | . | -5.5% | 0.3% | 21.3µM* | ? | 3.0%
Cc1nc(N2CCN(C(=O)c3ccco3)CC2)c2c3c(sc2n1)CCCC3 | -28.1% | -7.8% | 2.7% | -0.9% | 18.4µM* | -0.8%
OC[C@@H]1O[C@@H](n2cnc3c(SCc4ccccc4)ncnc32)[C@@H](O)[C@H]1O | -8.9%[9.22 µM] | . | . | . | . | .
O=C(N/N=C/c1ccccn1)c1ccc(NC(=O)c2cccc([N+](=O)[O-])c2)cc1 | 0.9% | -4.4% | 9.1% | ? | 16.4µM* | 5.5%
CC1(C)CC(=O)C(N=Nc2ccc(C(F)(F)F)cc2[N+](=O)[O-])=C(O)C1 | . | -0.4% | -0.8% | -7.0% | 27.4% | 13.9%
SMILES | SMN2 splice enh | ELG1 genotoxic | Rab9 prom act | FLuc modulator | ELG1 repair inh | NPC1 prom act
CC1CCN(Cc2c(C(=O)N/N=C/c3cc(Cl)ccc3O)nnn2-c2nonc2N)CC1 | . | 0.1% | -31.4% | 0.2% | 2.06µM* | -16.0%
Cc1ccc(C(=O)N/C(=C\c2ccccc2)C(=O)NCc2ccncc2)cc1 | 14.8% | -2.3% | -2.7% | -5.1% | 1.84µM* | -1.4%
COc1ccc(-c2n[nH]c(C)c2-c2ccc(Cl)cc2)c(O)c1 | -15.5% | -6.1% | 2.9% | 1.4% | -0.2% | 1.8%
COc1ccc(OC)c(NC(=O)C2CCCN(S(=O)(=O)c3cccc4nsnc34)C2)c1 (centres undefined) | -9.4% | -9.1% | -6.0% | 1.8% | 20.6µM* | -1.8%
CCc1ccc(Cn2c(CNS(=O)(=O)c3ccc4c(c3)CCCC4)nc3cccnc32)cc1 | . | . | . | -15.4% | . | .
O=c1c2cc3c(cc2n(Cc2ccccc2)c(=O)n1Cc1nc(-c2ccccc2)no1)OCO3 | . | . | . | -1.2% | . | .
O=C(Nc1ccc2c(c1)OCO2)c1c(F)cccc1F | 10µM* | ? | 3.16µM* | 12µM* | ? | 3.55µM*
O=C(COc1ccc2c(c1)CCC2)NCc1ccccc1 | 20.6% | -0.8% | -4.1% | -13.9% | 7.8% | -1.3%
O=C(Nc1ccc(N2CCOCC2)c(S(=O)(=O)Nc2cc(Cl)ccc2Cl)c1)c1cccnc1 | . | -0.2% | -10.8% | -1.2% | -29.3% | -0.4%
Cc1ccc(C(c2sc3nc(-c4ccco4)nn3c2O)N2CCC3(CC2)OCCO3)cc1 (centres undefined) | . | . | . | -15.3% | . | .
Cc1cc(C(=O)CN2C(=O)NC(C)(c3ccccc3)C2=O)c(C)n1CC1CCCO1 (centres undefined) | 19.4% | 1.0% | 1.5% | 16.9µM* | 21.7% | 10.3%
O=C(COC(=O)c1ccccc1F)NC1CC1 | . | 1.7% | -3.0% | -15.0% | 15.1% | -3.4%
Cc1cc2cc(CCNS(=O)(=O)c3ccc(Br)cc3)c(=O)[nH]c2cc1C | -4.6% | . | . | -10.5% | . | .
Oc1ccc2ccccc2c1SSc1c(O)ccc2ccccc12 | . | . | 1.4%[46.1 µM] | . | . | 4.5%[46.1 µM]
Cc1ccccc1C(=O)Nc1nncs1 | -7.2% | 9.6% | 21.7% | 2.2% | ? | 0.4%
CCc1cccc(NC(=O)c2ccc(CNS(=O)(=O)c3ccc4c(c3)C(C)(C)C(=O)N4C)cc2)c1 | . | . | . | -14.4% | . | .
CCc1ccc(S(=O)(=O)c2nnn3c2nc(Nc2ccc(F)cc2)c2cc(Cl)ccc23)cc1 | -9.4% | . | . | -2.1% | . | .
Cc1cccc(C(=O)OCC(=O)Nc2ccc3c(c2)OCCO3)c1 | . | 9.7% | 12.2% | 19µM* | ? | 8.3%
O=C(Cc1ccccc1F)OCC(=O)N1CCc2ccccc21 | 3.7% | 7.8% | 0.0% | 6.75µM* | 5.2% | 1.0%
Nc1cccc(-c2cn3ccsc3n2)c1 | . | . | . | 21.3µM* | . | .
Cc1c2ccccc2nc2c(F)c(N(C)C)c(F)c(F)c12 | ? | ? | ? | 9.53µM* | ? | 20.9%
CCc1ccc(NC(=O)CCc2c(C)nn(-c3ccc(N4CCCCC4)nn3)c2C)cc1 | . | 13.4% | ? | 12µM* | ? | ?
COc1ccc(S(=O)(=O)Nc2cccc(-c3ccc(N4CCC(C)CC4)nn3)c2)c(OC)c1 | . | . | . | 2.69µM* | . | .
COc1ccc(NC(=O)N2CC3(CCN(C(=O)c4ccc(OC)cc4)CC3)C2)cc1 | -7.7% | . | . | . | . | .
O=c1oc2ccccc2cc1-c1ccccc1 | 21.4% | ? | ? | ? | ? | 19.4%
